YopH PTP inh = blocks Yersinia enterocolitica YopH tyrosine phosphatase; fluorescence Ex485/Em525; inhibition, % (no concentration beside the values); hit rate 0.16% among 140,000; AID 898; in the data active = inhibition above about 50%
RmlC RmlD mix = inhibitors of RmlC and RmlD coupled enzymes; inhibition, % at 5.5 µM; hit rate 0.39% among 110,000; RmlC/RmlD coupled enzyme inhibition, 384-well mixture HTS; in the data active = inhibition above about 30%, passing the limit was not always enough
* marks the source's active call; other numbers are inactive results. Only some compounds are listed: those with a hit (about 0.44% of all), similar ones and a draw of the others.

What do the screens show for `CCOc1cc(-c2cc(-c3ccc(C)cc3)nc(N)c2C#N)ccc1O`?
YopH PTP inh: -15.2; RmlC RmlD mix: 30.4*

Results for C=CCOC(=O)C1=C(C)NC(SCC(=O)N(CC)CC)=C(C#N)C1c1ccccc1 (centres undefined) ?
YopH PTP inh: -24.4

How did COc1ccc(NS(=O)(=O)c2cccc(-c3nnc4n3CCCCC4)c2)cc1 do in these assays?
YopH PTP inh: -40.8; RmlC RmlD mix: 10.6

What do the screens show for `CNCc1ccccc1Sc1ccc(OC)c(OC)c1`?
YopH PTP inh: -4.2; RmlC RmlD mix: 12.0

What do the screens show for `Cc1ccc(C2=NOC(C)(c3nnc(-c4ccc(Cl)cc4)o3)C2)cc1` (centres undefined)?
RmlC RmlD mix: 6.8

What do the screens show for `Cc1cc(C)c(NC(=O)c2ccc[n+](Cc3ccc([N+](=O)[O-])cc3)c2)c(C)c1`?
YopH PTP inh: 14.7

Results for O=C1CC(=O)N2N=C(c3ccc([N+](=O)[O-])cc3)SC2=N1 ?
YopH PTP inh: -26.0

How did CCOC(=O)C1=C(c2ccccc2)ON(C)C1c1ccccc1 (centres undefined) do in these assays?
YopH PTP inh: -31.1

Results for O=C(O)CCC(=O)NC1CCCCCCC1 ?
YopH PTP inh: -19.9; RmlC RmlD mix: 0.0

How did CCCc1cc(NCCCCO)n2c(nc3ccccc32)c1C#N do in these assays?
YopH PTP inh: -32.2; RmlC RmlD mix: -9.4

Results for COc1cc(NCCCCCCCN)c2ncccc2c1 ?
YopH PTP inh: 52.5*; RmlC RmlD mix: -15.3

What do the screens show for `COc1cc(OC)cc(C(=O)NNC(=O)NC2CCCCC2)c1`?
YopH PTP inh: -6.2; RmlC RmlD mix: -10.1

What do the screens show for `CCO[C@@H]1OC(C(N)=O)=C[C@H](C2CC2)[C@H]1CCCO`?
RmlC RmlD mix: 6.3

How did Nc1cnc(CNc2ccccc2Cl)cn1 do in these assays?
RmlC RmlD mix: 6.6

How did CCOC(=O)c1nc(C)n(-c2ccc(Cl)cc2)n1 do in these assays?
YopH PTP inh: 51.9*; RmlC RmlD mix: -1.2

What do the screens show for `Cc1ccc(-c2nnc(SCC(=O)n3c4c(c5ccccc53)CCCC4)o2)cc1`?
YopH PTP inh: -17.1

How did COC1=C(c2ccccc2)C(=O)c2ccccc2C1=O do in these assays?
YopH PTP inh: 49.3

What do the screens show for `CCc1cc(=O)oc2cc(C)c(CN3CCCC(C)C3)c(O)c12` (centres undefined)?
YopH PTP inh: 13.6; RmlC RmlD mix: 5.7

Results for O=c1[nH]c(Nc2ccccc2)cc2cc(Br)ccc12 ?
RmlC RmlD mix: -7.7

What do the screens show for `c1csc(-c2nc3nc4ccccc4nc3n2Cc2ccc3c(c2)OCO3)c1`?
YopH PTP inh: -30.6; RmlC RmlD mix: -20.2

How did COC(=O)CCCC1=CC2=CC(=O)C(C)(OC(=O)c3ccc(Cl)nc3)C(=O)C2=CO1 (centres undefined) do in these assays?
RmlC RmlD mix: -11.1

Results for CC(C)N(C(=O)COc1ccc(Br)cc1Cl)C(C)C ?
YopH PTP inh: 52.4*; RmlC RmlD mix: 3.0

What do the screens show for `COC(=O)Cc1cnc(NC(=O)C2C3CCC(C3)C2C(=O)O)s1` (centres undefined)?
YopH PTP inh: 50.9*; RmlC RmlD mix: 20.3

How did CC(C)OC(=O)CC(=O)CSc1nc2c(cc1C#N)CCC2 do in these assays?
YopH PTP inh: -36.3; RmlC RmlD mix: 97.2*

What do the screens show for `CC(C)c1ccc(S(=O)(=O)/N=C2/C=C(Sc3ncn[nH]3)C(=O)c3ccccc32)cc1`?
YopH PTP inh: 100.6*

How did Cc1ccc2c(C)[nH]c(=O)cc2c1 do in these assays?
YopH PTP inh: 89.6*; RmlC RmlD mix: -7.4

Results for Cc1nc2c(=O)n(C)c(=O)nc-2n(C)n1 ?
YopH PTP inh: 101.1*

How did CCO/C=C1/C(=O)N(Cc2ccccc2)C(=O)c2ccccc21 do in these assays?
YopH PTP inh: 101.4*

What do the screens show for `COC(=O)CON1C(=O)c2ccccc2C1=O`?
YopH PTP inh: -11.6; RmlC RmlD mix: -16.3

What do the screens show for `CC(O)[C@H]1CNC(=O)C(=O)N1CC1(c2ccccc2)CC1` (some centres undefined)?
RmlC RmlD mix: 3.8

What do the screens show for `O=C(NCc1cccc(C(F)(F)F)c1)C1CC(c2ccccc2C(F)(F)F)=NO1` (centres undefined)?
RmlC RmlD mix: 1.2
